# This is a sample that favours compounds with a hit; in the whole collection about 10% have one here.
# Sfp PPTase inh: blocks B. subtilis Sfp PPTase activity | Biochemical Sfp PPTase activity, qHTS | Potency, µM, most hits filed as inhibitors | 3.5% of 310,000 active | AID 1490;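 also: the enzyme is Sfp with the accession as filed and its product quenches rhodamine fluorescence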
#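 With Hepes-Na pH 7.6 buffer containing 10 mM MgCl2, Sfp (15 nM) modified BHQ-2-YbbR (12.5 uM) using rhodamine-CoA (5 uM). Two reads 30 minutes apart at 525/598 nm yielded each well's rate.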
# Mm-Cpn inhibitor: M. maripaludis TRiC chaperonin inhibition | 0.031% of 330,000 active | Potency, µM (series often up to 76.9 µM), actives largely listed as inhibitors | purified Mm-Cpn ATPase, ADP Transcreener TR-FRET; also: nearly all actives have a fitted effect of over 80% in size
#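 ATPase turnover read by TR-FRET ADP competition (Eu cryptate antibody/ADP-d2, 665/590 nm): 10uM ATP final, 25nM Mm-CPN final, 30 min 37degC after 10-min compound preincubation, pH 7.4 Tris/KCl/MgCl2/DTT buffer.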
# VDR inh: blocks the human vitamin D receptor; P11473; VDR-SRC2-3 peptide fluorescence polarization, 2 h; Potency, µM, hits mostly inhibitors; 0.93% of 400,000 active; AID 504847
#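 The screen uses fluorescence polarization to detect compounds that interfere with recruitment of the SRC2-3 coactivator peptide to VDR; plates are read after 2 h at room temperature.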
# G9a block: blocks human histone lysine methyltransferase G9a; Q96KQ7; AID 504332; 8.8% of 350,000 active; Potency, µM (top dose mostly 102 µM), actives largely listed as inhibitors; G9a H3K9 monomethylation, AlphaScreen, 2 h; also: nearly all actives have a fitted effect of over 75% in size
# Target sequence (Q96KQ7 913-1193 limits assumed): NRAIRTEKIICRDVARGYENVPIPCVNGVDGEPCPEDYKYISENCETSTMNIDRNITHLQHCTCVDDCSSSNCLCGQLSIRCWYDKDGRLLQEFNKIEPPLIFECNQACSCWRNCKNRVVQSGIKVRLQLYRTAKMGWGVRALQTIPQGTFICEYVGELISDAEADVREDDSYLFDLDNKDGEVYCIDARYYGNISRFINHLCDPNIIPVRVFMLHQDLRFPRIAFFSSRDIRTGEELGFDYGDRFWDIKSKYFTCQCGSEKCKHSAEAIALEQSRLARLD
#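 Compounds were preincubated with 20 nM G9a for 15 min, after which biotinylated H3K9 peptide (500 nM) and SAM (20 uM) started a 2 h room-temperature reaction. Monomethylated product was quantified by antibody-based AlphaScreen chemiluminescence.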
# PLK1 PBD block: inhibitors of human PLK1 polo-box domain binding | P53350 | Plk1 PBD binding of FITC phosphopeptide, fluorescence polarization | Potency, µM, hits mostly inhibitors | 2.8% of 360,000 active | AID 720504; also: series mostly up to about 57 µM; nearly all actives have a fitted effect of over 65% in size
# CCT chaperon mod: changes cytosolic chaperonin activity; activity change, % (no concentration beside the values), hits read low; 0.3% of 360,000 active; AID 651819; purified chaperonin ATPase assay, HTRF ADP detection, 30 min; in the data active = activity change below about -30%
#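 TRiC at 40 or 20 nM final (batch-dependent) in 30 mM Tris pH 7.4, 100 mM KCl, 5 mM MgCl2, 1 mM DTT, with compound at single 76 uM and 10 uM ATP, 30 min at 37 deg C. ADP detected by HTRF Transcreener, 665/615 ratio.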
# Numbers stand for hits; i = inactive; ? = inconclusive; nt = no result given; ! = a repeat was not active; [ ] = another dose, or the depositor's remark. Unless noted, calls follow the shape of the dose curve; as a rule, active = well fitted curve in the direction sought with a large enough effect; inconclusive = small, poorly fitted or top-dose-only effect, or another doubt; inactive = no such curve, though single readings can be large; an effect the other way counts as inactive or inconclusive.
SMILES,Sfp PPTase inh,Mm-Cpn inhibitor,VDR inh,G9a block,PLK1 PBD block,CCT chaperon mod
OCCOCCN1CCN(C2=Nc3ccccc3Sc3ccccc32)CC1,50µM!,i,i,i[12.7 µM],i,i
Cc1ccc(N/N=C(\C#N)C(N)=S)cc1C,56.2µM,i,?,2.82µM,i,i
COc1ccccc1OCCn1c(SCC(=O)O)nc2ccccc21,i,i,i,40µM,i,i
CCn1ncc(/C=C2/SC(=S)NC2=O)c1C,i,i,i,50.1µM,i,i
O=c1oc2ccc3ccccc3c2cc1-c1nnc(Nc2ccc(Cl)cc2Cl)s1,nt,nt,i,i,nt,nt
Cc1cc(NC(=O)CN2CCc3ccccc3C2)nc2c1c(=O)oc1ccccc12,i,i,i,28µM,i,i
CCn1cc2nc(SCc3cc(C)ccc3C)n(Cc3ccc(C)cc3)c(=O)c2n1,nt,nt,i,i,nt,nt
NCCC[C@@H](CC(=O)N[C@@H]1CCNC[C@H]1C(=O)N[C@H](CC(=O)N[C@@H](CCC(=O)O)CC(=O)O)Cc1ccccc1)NC(=O)C[C@H](Cc1ccccc1)NC(=O)[C@@H]1CNCC[C@H]1N,i,nt,i,nt,nt,nt
COc1cccc(C(=O)Nc2ccc3nc(SCCOc4ccccc4)sc3c2)c1,nt,nt,i,i,nt,nt
O=C1C(F)=CC(COC(c2ccccc2)(c2ccccc2)c2ccccc2)OC1n1cc(F)c(=O)[nH]c1=O (stereo not given),nt,nt,44.7µM,nt,5.97µM,i
CC(=O)CSc1nc2ccccc2s1,i,i,i,i[12.7 µM],27µM,i
O=C(OCc1ccc([N+](=O)[O-])cc1)c1cc(=O)c2ccccc2o1,i,i,i,50µM,i,i
CCC(=O)OCC(=O)[C@@]1(OC(=O)CC)[C@H](C)C[C@@H]2[C@@H]3[C@H]([C@@H](O)C[C@@]21C)[C@]1(C)C=CC(=O)C=C1C[C@@H]3Cl,i,nt,i,?,nt,nt
COc1ccc(C2C(C(=O)c3ccco3)=C(O)C(=O)N2CC2CCCO2)cc1OC (stereo not given),i,i,i,50µM,i,i
O=C(NCCNc1ccc(Cl)cc1[N+](=O)[O-])c1cccnc1,i,i,i,?,i,i
O=C(c1ccc(Cl)c(S(=O)(=O)N2CCCCC2)c1)N1CCN(c2ccccc2)CC1,i,i,i,i,i,i
O=C(NCCc1c[nH]c2ccccc12)c1ccc(Br)o1,nt,i,i,nt,i,i
N#Cc1ccc(/C=C/C(=O)c2ccco2)cc1,?,i,?,14µM,i,i
CN(C)c1ccc(CNC(=O)c2sc3ncccc3c2-n2cccc2)cc1,nt,nt,i,22µM,nt,nt
CCOc1cc(-c2nc(C)c(C(C)=O)n2O)ccc1OCC(=O)Nc1cccc(C)c1,?,i,i,50µM,i,i
O=C(Cc1c[nH]c2ccccc12)N1CCN(c2ccccc2)CC1,i,i,i,?,i,i
O=C(CN(C1CCCCC1)C1CCCCC1)N1CCc2ccccc2C1,i,i,i,10µM,i,i
CC(C)c1ccc(CN2C(=O)NC3(CCCCCC3)C2=O)cc1,i,i,i,i,27µM,i
Cc1[nH]n(-c2ccccc2)c(=O)c1/C=N/Nc1nncc(-c2ccccc2)n1,i,i,i,20µM,i,i
O=C(CCc1nc2ccccc2c(=O)[nH]1)Nc1nc(-c2cccs2)cs1,nt,i,i,45µM,i,i
SMILES,Sfp PPTase inh,Mm-Cpn inhibitor,VDR inh,G9a block,PLK1 PBD block,CCT chaperon mod
Cc1ccc(C(=O)O/N=C\c2ccc(N3CCCCC3)c([N+](=O)[O-])c2)cc1,i,i,i,10µM,i,i
Cc1c(NC(=O)C(C)OC(=O)c2cccc([N+](=O)[O-])c2)c(=O)n(-c2ccccc2)n1C (stereo not given),i,i,i,i,i,i
Cc1coc2cc3oc(=O)c(CC(=O)NCc4cccc(Cl)c4)c(C)c3cc12,nt,nt,i,i,nt,nt
COc1ccc(-c2nc3scc(CCNS(=O)(=O)c4c(C)cc(C)cc4C)n3n2)cc1OC,nt,nt,i,i,nt,nt
O=C(Cn1cnc([N+](=O)[O-])n1)c1ccccc1,i,i,i,nt,i,i
CCOC(=O)c1c(C)[nH]c(N=Nc2ccccc2C)c1C,i,i,i,16µM,i,i
CCOC(=O)c1ccc(NC(=S)N2CCN(C)CC2)cc1,i,i,i,i,i,i
